# In ChEMBL document CHEMBL3988442, “University of Dundee, Small-Polar-MMV Screening Library” (2021):
# Among all 48,000 compounds or so, about 13,000 (27%) showed an effect of 50% or more. This is one part of the list.
# System: Wolbachia pipientis
# Test: Anti-Wolbachia Cell-Based Screen
# Assay type: functional
# Set-up: scale not given: in the data most compounds retested in dose-response had high values
# Settings: 5 µM
row,SMILES,Percent Effect
1,CCn1cc(NC(=O)NCC(c2cccc(F)c2)N(C)C)cn1 (configuration not stated),0.3988%
2,c1ccc(OCc2noc(CN3CCC(N4CCSCC4)CC3)n2)cc1,-5.795%
3,CC(c1nc(C2CC2)no1)N1CCN(Cc2ccsc2)CC1 (configuration not stated),3.758%
4,COc1cc(N2CCC3(CC2)CC(N2CCN(C)CC2)CO3)ncn1.O=C(O)C(F)(F)F.O=C(O)C(F)(F)F (configuration not stated),-26.84%
5,O=C(c1cc(-c2cn[nH]c2)nc2cc(F)ccc12)N1CCS(=O)(=O)CC1,-15.17%
6,COc1c(CNCc2ccc(CN(C)C)cc2)c(C)nn1C,4.116%
7,C=C(C)COCCNC(=O)Nc1cccc(Cn2nc(C)nc2C)c1,-4.389%
8,C[C@@H](NC(=O)c1cccs1)c1onc(-c2cccnc2)c1C(=O)O.Cl,-7.123%
9,COCCOc1ccc(Cl)c(C(=O)N2CCN(CCO)CC2)n1,97.38%
10,O=C(COc1ccccc1)N1CCC[C@]2(C[C@H](OCC3CC3)CO2)C1,5.425%
11,O=C(O)C(F)(F)F.O=C([C@@H]1CN(Cc2nccs2)C[C@H]2OCC[C@H]21)N1CCOCC1,-26.11%
12,CN1CCC2(CC1)CN(CC1CC1)CC21CCNC1=O.O=C(O)C(F)(F)F.O=C(O)C(F)(F)F (configuration not stated),-40.68%
13,CCN1CC[C@]2(CN(C(=O)C3CCOCC3)C[C@H]2c2ccccc2)C1=O,-4.584%
14,Cc1ccc(C)c(C(=O)NC2CCC(N3C(=O)CCC3=O)CC2)c1 (configuration not stated),7.383%
15,COCc1ncn2c1CN(S(=O)(=O)c1ccc(C)cc1)CC2,-7.243%
16,Cc1cc(C(F)(F)F)nc(CNC(=O)CCC2CCCN(C)C2)n1 (configuration not stated),9.588%
17,CC(C)(C)c1cc(NC(=O)CN2CCCC2Cn2cccn2)on1 (configuration not stated),83.96%
18,CC(=O)NCC(=O)N1CCN(Cc2ccncc2)c2ncccc2C1,-10.24%
19,C[C@@H]1CN(CC(C)(C)N2CCOCC2)CC[C@@]1(O)C1CCOCC1,4.466%
20,CCOc1ccccc1C(=O)Nn1c(C)cc(C)cc1=O,121%
21,COc1cccc(CNC2CCCOc3cc(C)ccc32)n1 (configuration not stated),-12.28%

row,SMILES,Percent Effect
1,CCc1nc(NC(=O)N(C)Cc2ccoc2)nn1C,2.955%
2,CCN(CCn1cccn1)Cc1nc(-c2cc(F)ccc2F)oc1C,-20.47%
3,CCN(Cc1nc2c(cnn2C)c(=O)[nH]1)Cc1cccs1,17.21%
4,CCS(=O)(=O)N1CCC2(CCN(C(=O)c3cccs3)CC2)CC1,97.57%
5,COCCNC(=O)CN(C)C(C)c1nc(C)no1 (configuration not stated),119.8%
6,Cc1ccc(S(=O)(=O)N2CCCC(c3n[nH]cc3C(=O)N(C)C)C2)cc1 (configuration not stated),125.7%
7,CCCNC(=O)CN1CCCC1c1nc(Cc2ccc(F)cc2)no1 (configuration not stated),-9.393%
8,Cc1cc(CN2CCC(CNC(=O)c3ccc(C#N)cc3)C2)[nH]n1 (configuration not stated),-6.827%
9,CCc1nc(CN2CCCN(C(=O)c3cncnc3C)CC2)cs1,14.37%
10,CCN1CC2(CC1=O)CN(C(=O)NC(C)C)CCN(C(=O)C(C)C)C2 (configuration not stated),117.3%
11,CSCC[C@H](N)C(=O)NCc1cc2n(n1)CCCN(C(=O)N(C)C)C2,122.1%
12,CN(CCc1ccccn1)c1cc(N2CCCCC2)ncn1,-10.66%
13,CCCN1CCC(Cc2noc(-c3ncccc3C)n2)CC1,80.84%
14,CCS(=O)(=O)N1CCc2ccc(NC(=O)NCc3ccccc3)cc21,168.3%
15,CCOc1ncccc1CNC(=O)N1CCCC1c1cc(C)no1 (configuration not stated),3.544%
16,NC(=O)CN1CC2(CCC1=O)CCN(Cc1ccc(F)cc1Cl)CC2,0.9976%
17,Cc1n[nH]c(C)c1CCC(=O)NCC1COc2ccccc2C1 (configuration not stated),-6.3%
18,CNC(=O)CCOC(=O)c1cccc(-n2ccc(C(F)(F)F)n2)c1,-14.03%
19,Cc1cnc(C(C)(C)NC(=O)NCc2cccnc2OC(C)C)s1,-10.8%
20,COc1cccn(Cc2nnc(-c3cccnc3)o2)c1=O,-29.57%
21,CC(=O)N1CCCN(C(=O)NCCCNS(C)(=O)=O)CC1,-1.689%

row,SMILES,Percent Effect
1,Cc1ccc2[nH]c(=O)c(CN(C)Cc3cc(C4CC4)[nH]n3)cc2c1,-5.439%
2,O=C(CNC(=O)Nc1cccc(-c2nccs2)c1)NCCO,-9.757%
3,O=C(NCC1(c2ccc(F)cc2)CC1)N1CCC2(CCOC2)C1 (configuration not stated),-4.934%
4,COc1ccc(-c2nc(CN3CCCS3(=O)=O)co2)cc1,-14.94%
5,O=C(CN1CCC(Nc2ncccn2)CC1)Nc1ccccc1,-0.5486%
6,O=C(c1ccccc1)N1CC[C@H]2C[C@H](c3nnc(C4CC4)o3)O[C@@H]2C1,87.37%
7,COC(C)(C)C(=O)N1Cc2cnc(C(C)(C)C)nc2C1,5.24%
8,Cc1cnn(Cc2ccc(NC(=O)N[C@@H]3C=C[C@H](CO)C3)cc2)c1,-14.53%
9,O=C(NC1(c2nnn(CC3CCCO3)n2)CCCC1)c1ccccc1 (configuration not stated),-21.33%
10,CN1CCN(C(=O)c2n[nH]c3c2CN(Cc2nccs2)CC3)CC1,-8.434%
11,CS(=O)(=O)N1C[C@H]2CN(CC3CC3)C(=O)[C@H]2C1,101.9%
12,CN(C)C(=O)c1ccc(N2CCC3(CCC(=O)N(CCO)C3)CC2)nc1,-10.7%
13,Cn1ccnc1CN1CCc2ncnc(N3CCCC3)c2CC1.O=C(O)C(F)(F)F,15.66%
14,Cc1ccc(CN2CC[C@H]3[C@H](CC(Cn4cccn4)N3C)C2)s1.O=C(O)C(F)(F)F.O=C(O)C(F)(F)F.O=C(O)C(F)(F)F (some centres not stated),96%
15,NC(=O)C1CCN(c2cncc(-n3cccn3)n2)CC1,4.657%
16,N#CCC(=O)NCc1nnc2n1CCN(Cc1ccco1)C2,-13.02%
17,CCOCC(=O)N1CCC2(CC1)COCCN2CCN(C)C.O=C(O)C(F)(F)F.O=C(O)C(F)(F)F,122.8%
18,c1ccc(-c2nc(CN3CCCC(Cn4cncn4)C3)no2)cc1 (configuration not stated),-1.614%
19,C=C(C)COc1cccc(CN(C)C(C)c2nccs2)c1 (configuration not stated),12.61%
20,CCc1ccc(C(=O)NCCCC2(C3OCCO3)CCOCC2)cc1,-33.3%
